# Inconclusive results are not listed. Active and inactive are the calls of the source. Calls come from the whole dose curve; as a rule, active = well fitted inhibition curve with a large enough effect; inconclusive = small, poorly fitted or top-dose-only effect; inactive = no such curve, though single readings can be large or run the other way.
# Experiment: Counterscreen qHTS for Identification of Calcium Integrin Binding Protein 1 (CIB1) Competitor
# Conditions: series mostly up to 114 µM; activity, negative = inhibition: at the top concentration
# Summary of the method: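 Compounds (final up to 114 uM) preincubated 15 min at room temperature with 1 uM CIB1-GST in calcium-containing HEPES pH 7.4 buffer; 100 nM scrambled FITC peptide added, and fluorescence polarization (480/540) measured after another 15 min.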
# % is set by controls: 0 for no effect and ±100 for the full control effect; potency is the fitted concentration of half-maximal effect.
SMILES,"activity, negative = inhibition",Potency
C=CCNc1oc(-c2ccc(-c3ccccc3)cc2)nc1C#N,-5.95% (inactive),
CSc1cc2c(s1)c1cnn(Cc3cccc(N)c3)c(=O)c1n2C,-44.6% (inactive),
Cn1c(NC2=NC3(CCCC3)C3=C(CCCC3=O)N2)nc2ccccc21,-10.7% (inactive),
O=c1c(O)c(-c2ccc(O)c(O)c2)oc2cc(O)cc(O)c12,,inactive
N#Cc1ccc(N[S+](=O)([O-])c2ccc(Nc3nc(-c4ccccc4)cs3)cc2)cc1,,44.7 µM (active)
N#Cc1cnc(NS(=O)(=O)c2ccc(NC(=O)Cc3ccc(Cl)c(Cl)c3)cc2)s1,17.8% (inactive),
O=c1[nH]sc2cc(Cl)ccc12,5.24% (inactive),
NC[C@H](O)c1ccc(O)c(O)c1,,inactive
O=C1c2cccc(O)c2C(=O)c2c(O)cc(CO)cc21,2.61% (inactive),
Oc1cccc2c(-c3nn[nH]n3)ccnc12,-28.8% (inactive),
CC(C)(O)CCc1ccc(OCc2cc(-c3cccc(OC(F)F)c3)c3ncccc3c2)cc1,-6.79% (inactive),
O=C1CCCC2=C1C(c1cccnc1Br)N=C(Nc1nc3ccccc3o1)N2 (configuration not stated),17.1% (inactive),
Nc1ccc(O)c([N+](=O)[O-])c1,,63.1 µM (active)
CCC(=O)NC(c1cccs1)c1cc(Br)c2cccnc2c1O (configuration not stated),-17.2% (inactive),
CCOC(=O)c1nnc(N[S+](=O)([O-])c2ccc(NC(=O)Cc3ccc(Cl)c(Cl)c3)cc2)s1,47.7% (inactive),
O=C1CCC2=C1C1(CCCC1)N=C(Nc1nc3ccccc3o1)N2,-0.897% (inactive),
Cc1ccc(C(=O)Nc2ccc(S(=O)(=O)O)c3cc(S(=O)(=O)O)cc(S(=O)(=O)O)c23)cc1NC(=O)c1cccc(NC(=O)Nc2cccc(C(=O)Nc3cc(C(=O)Nc4ccc(S(=O)(=O)O)c5cc(S(=O)(=O)O)cc(S(=O)(=O)O)c45)ccc3C)c2)c1,15.9% (inactive),

# From PubChem BioAssay AID1508619 (National Center for Advancing Translational Sciences (NCATS), 2020)
